Screening data as filed in PubChem BioAssay.
FMDV inh: foot and mouth disease virus antiviral activity; Potency, µM (highest dose often 57.9 µM), without a hit: at the top dose activity change, negative = inhibition, hits mostly inhibitors; AID 1159524; 410,000 compounds, 1.2% hits; FMDV antiviral cell-based qHTS; calls by dose curve; tested in HEK293T cells; also: read-out not given here; potency is read from the fitted curve at half-maximal effect; nearly all actives have a fitted effect of over 45% in size
RE007 growth inh: less growth of the S. pombe RE007 Vpr strain | S. pombe RE007 Vpr strain, BacTiter-Glo ATP luminescence, 24 h | 360,000 compounds, 0.21% hits | Potency, µM (highest dose often 92.2 µM), inactives show top-dose activity change, negative = less growth, usual class: inhibitors | AID 651644; active = well fitted falling curve with a large enough effect; inconclusive = small, poorly fitted or top-dose-only effect; inactive = no such curve, though single readings can be large or run the other way; also: potency is read from the fitted curve at half-maximal effect; nearly all actives have a fitted effect of over 50% in size
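Fission yeast strain RE007, carrying one chromosomally integrated HIV-1 vpr copy, was seeded at OD 0.01 in PMG+AL medium with 23 nL pinned compound. After 24 h at 30 °C and 99% humidity, viability was read by BacTiter-Glo luminescence.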
Sm TGR inh: blocks Schistosoma mansoni thioredoxin glutathione reductase; Q962Y6; purified TGR, DTNB reduction, TNB absorbance 405 nm; Potency, µM (series often up to 114 µM), for the others: top-dose activity change, negative = inhibition, most hits filed as inhibitors; 360,000 compounds, 3% hits; also: potency is read from the fitted curve at half-maximal effect; nearly all actives have a fitted effect of over 60% in size
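TGR 20 nM + NADPH 100 uM (dispensed conc.), cpd preinc 15 min RT; start with NADPH (500 uM addition) then DTNB (15 mM addition). Kinetic TNB absorbance, 405 nm filter. Four-parameter Hill fit across titration.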
HCMV inh: inhibitors of human cytomegalovirus; activity change, negative = inhibition, % at 57.5 µM; 410,000 compounds, 4.5% hits; AID 1259415; HFF cells, HCMV-luciferase reporter, 72 h; active compounds read low; in the data active = activity change below about -60%; inconclusive = no clear call, values can overlap the other calls; inactive = above about -39%
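Inhibition of viral replication was scored as loss of reporter luminescence in HFFs infected with HCMV-luciferase (MOI 1 PFU/cell) for 72 h; compounds tested at 2 doses, normalized to buffer and Salinomycin controls.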
Giardia FBPA inh-1: Giardia lamblia aldolase inhibition. A8B2U2. purified Giardia FBPA. Potency, µM (series often up to 59.6 µM), without a hit: top-dose activity, negative = inhibition, usual class: inhibitors. 290,000 compounds, 0.71% hits; also: potency is read from the fitted curve at half-maximal effect; nearly all actives have a fitted effect of over 55% in size
Target sequence (A8B2U2 whole entry, looked up): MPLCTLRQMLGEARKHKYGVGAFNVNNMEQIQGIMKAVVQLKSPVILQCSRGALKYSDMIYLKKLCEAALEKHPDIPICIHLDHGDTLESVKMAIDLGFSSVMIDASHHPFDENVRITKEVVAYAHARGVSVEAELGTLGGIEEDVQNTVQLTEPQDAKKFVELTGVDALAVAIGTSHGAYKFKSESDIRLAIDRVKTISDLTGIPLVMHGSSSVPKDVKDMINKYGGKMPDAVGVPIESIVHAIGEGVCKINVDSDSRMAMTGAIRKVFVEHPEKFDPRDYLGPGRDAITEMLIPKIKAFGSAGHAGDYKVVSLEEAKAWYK
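Giardia FBPA (40 nM reagent) was preincubated 10 min at RT with compound (up to 57.5 uM final), then substrate plus GAPDH/TPI/NAD/arsenate coupling system with diaphorase/resazurin was added; resorufin fluorescence (525/598 nm) was read after 20 min.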
TbPYK inhibitor: T. brucei pyruvate kinase inhibition; Q57TT1; TbPYK enzyme, Kinase-Glo Plus ATP luminescence, 45 min; Potency, µM (top dose mostly 76.8 µM), inactives show top-dose activity, negative = inhibition, actives largely listed as inhibitors; 410,000 compounds, 0.12% hits; also: potency is read from the fitted curve at half-maximal effect; nearly all actives have a fitted effect of over 50% in size
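T. brucei PYK with substrate was exposed to pin-transferred compounds across a concentration series, then started with 130 uM ADP (final). After 45 min at room temperature, Kinase-Glo Plus luminescence was read, normalized and curve-fitted.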
Giardia growth: Giardia lamblia growth inhibition; shares compounds with Giardia FBPA inh-1; Giardia lamblia trophozoite growth inhibition; Potency, µM (doses to about 57.5 µM), for the others: at the highest dose activity change, negative = inhibition, actives largely listed as inhibitors; 1,500 compounds, 5% hits;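 also: potency is read from the fitted curve at half-maximal effect; trophozoites exposed to compound for 48 h at 37 °C; nearly all actives have a fitted effect of over 70% in size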
Mammalian tox: toxic to mammalian cells in Giardia aldolase counter-screen. shares compounds with Giardia FBPA inh-1. mammalian cell viability counter-screen, qHTS. Potency, µM (top dose mostly 57.5 µM), for the others: top-dose viability change, negative = toxicity, hits mostly inhibitors. 1,500 compounds, 4% hits. AID 2786;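 also: Chinese hamster ovary cells used as mammalian cytotoxicity surrogate; viability measured as cellular ATP by luminescence; potency is read from the fitted curve at half-maximal effect; compound exposure lasted 48 h before reading; nearly all actives have a fitted effect of over 60% in size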
Giardia FBPA inh-2: confirmation of Giardia fructose-bisphosphate aldolase inhibitors; 1,500 compounds, 5% hits; Potency, µM (highest dose often 57.5 µM), for the others: at the highest dose activity change, negative = inhibition, usual class: inhibitors; shares compounds with Giardia FBPA inh-1; purified Giardia aldolase enzyme activity, qHTS; also: potency is read from the fitted curve at half-maximal effect; nearly all actives have a fitted effect of over 45% in size
Rabbit aldolase: selectivity test for Giardia aldolase inhibitors: rabbit aldolase; Potency, µM (doses to about 57.5 µM), inactives show at the highest dose activity, negative = inhibition, actives largely listed as inhibitors; Rabbit muscle FBPA enzyme inhibition, selectivity counter-screen; 1,500 compounds, 4% hits; shares compounds with Giardia FBPA inh-1; also: potency is read from the fitted curve at half-maximal effect; nearly all actives have a fitted effect of over 60% in size
GAPDH counter: GAPDH inhibition flagged for Giardia aldolase hits; GAPDH coupling enzyme counterscreen, biochemical, qHTS; 1,500 compounds, 6% hits; shares compounds with Giardia FBPA inh-1; Potency, µM (doses to about 57.5 µM), inactives show top-dose activity change, negative = inhibition, most hits filed as inhibitors; AID 2795; also: potency is read from the fitted curve at half-maximal effect; nearly all actives have a fitted effect of over 55% in size
Numbers without * were called inactive; [ ] = dose if it differs, or a comment. Compounds with a hit are over-represented: about 7.7% of the library has one in this group of screens. Unless noted, calls follow the shape of the dose curve; as a rule, active = well fitted curve in the direction sought with a large enough effect; inconclusive = small, poorly fitted or top-dose-only effect, or another doubt; inactive = no such curve, though single readings can be large; an effect the other way counts as inactive or inconclusive. % is scaled to controls: 0 for no effect and ±100 for the full control effect.

For CC(=O)N1CCN(c2ccc(NC(=O)c3ccc([N+](=O)[O-])cc3)cc2)CC1 the results were FMDV inh 12%, RE007 growth inh -10%, Sm TGR inh -4%, HCMV inh 7, Giardia FBPA inh-1 5% and TbPYK inhibitor 0%.
Screening N#CC1=C(S)N(c2ccccc2)C(c2cccs2)NC1=O (stereo not given) returned RE007 growth inh -12%, Sm TGR inh -32%, HCMV inh -11, Giardia FBPA inh-1 6.3µM*, TbPYK inhibitor -1%, Giardia growth -17%, Mammalian tox -5%, Giardia FBPA inh-2 5%, Rabbit aldolase 4% and GAPDH counter 6%.
CC(C)N1CCc2c(sc(NC(=O)CCc3ccccc3)c2C(N)=O)C1 was read as FMDV inh 10%, RE007 growth inh -2%, Sm TGR inh -19%, HCMV inh -37, Giardia FBPA inh-1 -26% and TbPYK inhibitor -2%.
COc1ccc(C(=O)NCC(c2cccnc2)N2CCc3ccccc3C2)cc1 (stereo not given) was read as FMDV inh -22%, Sm TGR inh 0%, HCMV inh -7 and TbPYK inhibitor -3%.
`CCOC(=O)c1c(NC(C)=O)sc2c(O)cccc12` gave FMDV inh -7%, RE007 growth inh 1%[3.69 µM], Sm TGR inh 3%[11.4 µM], HCMV inh -17 and Giardia FBPA inh-1 -4%.
Screening CCOC(=O)C(C)Sc1nc(-c2ccccn2)ncc1OC (stereo not given) returned FMDV inh 4%, RE007 growth inh 10%, Sm TGR inh 4%, HCMV inh -21, Giardia FBPA inh-1 16µM*, TbPYK inhibitor -4%, Giardia growth inconclusive, Mammalian tox -28%, Giardia FBPA inh-2 -12%, Rabbit aldolase -11% and GAPDH counter inconclusive.
`CC(=O)c1ccc(N2CCN(C(=O)CCCCn3c(=O)[nH]c4ccsc4c3=O)CC2)cc1` gave FMDV inh inconclusive, Sm TGR inh -4%, HCMV inh -4 and TbPYK inhibitor 2%.
COc1ccc(C(=O)Nc2cc(C)nn2-c2nc3ccccc3[nH]2)c(OC)c1 was read as FMDV inh -4%, RE007 growth inh -10%, Sm TGR inh 6%, HCMV inh -64*, Giardia FBPA inh-1 18µM*, TbPYK inhibitor -1%, Giardia growth 0%, Mammalian tox inconclusive, Giardia FBPA inh-2 1%, Rabbit aldolase 6% and GAPDH counter -3%.
Screening CSCCC(=O)Nc1nc(-c2ccccn2)cs1 returned FMDV inh 6%, RE007 growth inh -1%, Sm TGR inh -21%, HCMV inh 28, Giardia FBPA inh-1 16µM*, TbPYK inhibitor -9%, Giardia growth 14µM*, Mammalian tox -21%, Giardia FBPA inh-2 -4%, Rabbit aldolase -4% and GAPDH counter -3%.
